# Measurements reported in the OligoGym collection.
# Molecular target: LMO4
# Assay: pooled miR-30 sensor sort-seq; sequence = guide strand
# Conditions: shRNA
# Also: reference of the scale not given here.
row,Sequence,sensor-assay potency score (higher = more potent)
1,TTCACTCGCAGGAATCGACTGT,0.156
2,TTGGTGTAACAGGACGTGCCGA,-0.708
3,TAAACTGCCATTGATGTAGTGA,0.368
4,TAGTGAAACCGATCTCCCGGGA,-0.538
5,TCACTCGCAGGAATCGACTGTC,0.214

# Molecular target: LNPEP
# Assay: as above
# Conditions: shRNA
row,Sequence,sensor-assay potency score (higher = more potent)
1,TTGAATAATTTCTTCCTTCAGT,-0.0999
2,TACTGTGTCAGTAACTTTCTGG,0.276
3,TTCTCTTTGACAAAATCCCATG,-1.18
4,TTATAGATGAGGTCTGTCTGAA,0.0575
5,TTTCTCATTACTTTCATCTGTG,0.22
6,TTCTGTACAAGCTTATTCCAGT,-0.169
7,TAAATAACTACATACTGCCCAA,-0.52
8,TTTTGTTCTTCTCTGCTTCAGA,-0.123
9,TTGAATAGATGCATAGCTGTGA,0.497
10,TACAGAAACAGCAACCACGATG,-0.798
11,TTGTTGTATAAAAAGTTCCTTT,-0.495
12,TTTCTTGGCTTGAAACTGCTGA,0.246

# Molecular target: LNX1
# Assay: as above
# Conditions: shRNA
row,Sequence,sensor-assay potency score (higher = more potent)
1,TAATACAATATCTTTACAGTTA,-0.86
2,TAGTTAGAGTAATTCTTCCTTT,-0.396
3,TTCTTCGTAATACAATATCTTT,-1.2
4,TAGATGATCATACTTTTCCTGA,-0.507
5,AAAGCTTTGAGTACTATCGAGG,-0.642
6,TTTTTGGATATTTACCACCTTC,-0.64
7,TTGAGAATCACATGAAAGCTGT,0.307
8,TTGGATAATGATATGGACCAGT,-0.0255
9,TTGAGTACTATCGAGGATGATG,-0.956
10,TTACAGTTATACAAGCACCGTG,-0.215
11,TTTATTCTTCCATCTCTGCTTA,0.44
12,TACAGTTATACAAGCACCGTGG,-0.0834

# Molecular target: LONP1
# Assay: as above
# Conditions: shRNA
row,Sequence,sensor-assay potency score (higher = more potent)
1,TAACACCTTCTCCACTTGCTTC,-1.18
2,TCTCTCTTTAGAAAGACGCCGA,-0.565
3,ATCTGCAGCACTGACTCCCTGT,-0.477
4,TTTCCGTAACACCTTCTCCACT,-1.42
5,TCGTCGATGAGGATCAGGGGGT,-0.954
6,TAGAAGTCCTTCTTGTTCTCGG,0.532
7,AAACACTGGATGATCTTCCCGG,0.233
8,TGAAGCGGAAGTACTCTCGGTT,-0.124
9,TTCAAGGCAATGATGTCCCGGA,-0.021
10,ATCCTTGTCGTCCTTCTCCAGG,-1.37
11,TTGCGGACACCGCTCTCGCGGC,-1.33
